Results: PubChem BioAssay
Active and inactive are the calls of the source. Unless noted, the rule behind the calls is not given here.

What was measured:
[1] = HepG2 liver cancer cell viability effects, profiling panel, resazurin fluorescence, 24 h, PK04 Diversity Set (AID 1172); conditions: higher = more signal
[2] = basal S. cerevisiae growth modulation, no modifier, primary screen, OD600, strain BY4716, 24 h, basal condition (AID 1173); conditions: OD600, 24 h, higher = more signal, called active from +8 up or from −8 down
[3] = MM1S myeloma cell viability, profiling panel, resazurin fluorescence, basal, 24 h, PK04 Diversity Set (AID 1174); conditions: higher = more signal, called active from +8 up or from −8 down;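 note: MM1S multiple myeloma cell line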
[4] = target: Dihydroorotate dehydrogenase (quinone), mitochondrial (Plasmodium falciparum (isolate 3D7)) (UniProt Q08210); assay: PfDHODH enzyme inhibitors, primary screen, biochemical, C-terminal His tag, absorbance 600 nm (AID 1175); conditions: DCIP absorbance 600 nm, higher = more signal, called active from +8 up or from −8 down;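 note: recombinant parasite enzyme with a five histidine tag at its C terminus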
[5] = P. aeruginosa biofilm formation inhibitors, primary screen, strain PAO1, LB-PBS medium, absorbance 600 nm (AID 1176); conditions: P. aeruginosa PAO1 growth/biofilm, A600, 12 h; higher = more signal
[6] = S. cerevisiae RM11-1a growth modifiers, primary screen, strain RM11-1a, OD600, basal, 24 h (AID 1177); conditions: OD600, 24 h, higher = more signal, called active from +8 up or from −8 down;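 note: cultures grown under basal conditions with no added stressor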
[7] = E. coli acrAB mutant growth effects, primary screen, E. coli filamentation inducers, strain DRC39, OD650, 24 h (AID 1178); conditions: higher = more signal, called active from +8 up or from −8 down;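 note: growth measured as culture turbidity by optical density at 650 nm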
[8] = E. coli acrAB mutant growth effects, primary screen, E. coli filamentation inducers, strain DRC39, OD650, 48 h (AID 1179);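 note: screen aims at cell division blockers that make cells filament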; conditions: E. coli DRC39 delta-acrAB growth, higher = more signal, called active from +8 up or from −8 down
[9] = RPMI8226 myeloma cell viability, profiling panel, resazurin fluorescence, basal, 24 h, PK04 Diversity Set (AID 1180); conditions: higher = more signal;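 note: RPMI8826 multiple myeloma cell line at 5000 cells per well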
[10] = target: E3 ubiquitin-protein ligase XIAP (Homo sapiens) (UniProt P98170); assay: XIAP binders, primary screen, biophysical, small-molecule microarray, fluorescence 635 nm (AID 1181); conditions: small-molecule microarray binding, higher = more signal;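 note: score merges 667 nm emission and signal to noise over triplicate slides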
[11] = test system: XIP peptide (Xip251-270) binding; assay: small-molecule binders of XIP peptide, primary screen, biochemical, small-molecule microarray, fluorescence 635/667 nm, 0.1 µg/mL protein (AID 1182); conditions: fluorescent protein binding, 635 nm, higher = more signal, called active from +8 up or from −8 down
XIP peptide (Xip251-270) = assay: small-molecule binders of XIP peptide, primary screen, biochemical, small-molecule microarray, fluorescence 635/667 nm, 0.5 µg/mL protein (AID 1183); conditions: small-molecule microarray binding, fluorescence 635 nm; higher = more signal
[12] = Plasmodium falciparum growth inhibition, primary screen, strain 3D7, DAPI fluorescence, 100 nL (AID 1184);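 note: parasites grown inside human red blood cells in medium with human serum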; conditions: P. falciparum 3D7 growth, 3 d, higher = more signal
[13] = target: Homeobox protein Hox-A13 (Mus musculus) (UniProt Q62424); assay: inhibitors of HoxA13-DNA binding, primary screen, biochemical, fluorescence polarization, labeled oligonucleotide (AID 1185); conditions: 15 min, higher = more signal, called active from +8 up or from −8 down
[14] = inhibitors of hydroxyurea-induced Chk1 phosphorylation, primary screen, imaging, HeLa, phospho-Chk1 antibody, percent positive cells (AID 1186); conditions: hydroxyurea-induced phospho-Chk1 immunofluorescence imaging, higher = more signal
[15] = inhibitors of hydroxyurea-induced Chk1 phosphorylation, primary screen, imaging, HeLa, phospho-Chk1 nuclear intensity (AID 1187); conditions: hydroxyurea-induced phospho-Chk1 immunofluorescence imaging, higher = more signal

Dihydroorotate dehydrogenase (quinone), mitochondrial (Plasmodium falciparum (isolate 3D7)), sequence (Q08210 whole entry, looked up): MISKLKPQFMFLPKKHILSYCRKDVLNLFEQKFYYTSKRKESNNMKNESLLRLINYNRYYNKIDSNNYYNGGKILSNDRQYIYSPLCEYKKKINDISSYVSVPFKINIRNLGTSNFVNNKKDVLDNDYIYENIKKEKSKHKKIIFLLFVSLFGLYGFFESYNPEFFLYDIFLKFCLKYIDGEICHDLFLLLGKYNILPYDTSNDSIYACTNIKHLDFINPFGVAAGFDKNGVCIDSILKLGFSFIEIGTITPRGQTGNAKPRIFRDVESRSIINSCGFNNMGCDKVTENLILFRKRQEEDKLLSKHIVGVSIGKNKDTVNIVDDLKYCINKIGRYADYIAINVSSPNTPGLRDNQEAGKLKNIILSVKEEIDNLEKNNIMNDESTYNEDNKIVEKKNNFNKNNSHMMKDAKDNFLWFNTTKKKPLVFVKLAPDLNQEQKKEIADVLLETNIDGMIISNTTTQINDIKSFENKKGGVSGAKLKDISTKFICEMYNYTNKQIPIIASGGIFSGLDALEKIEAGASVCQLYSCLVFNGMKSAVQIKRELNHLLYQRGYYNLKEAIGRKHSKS
Homeobox protein Hox-A13 (Mus musculus), sequence (Q62424 whole entry, looked up): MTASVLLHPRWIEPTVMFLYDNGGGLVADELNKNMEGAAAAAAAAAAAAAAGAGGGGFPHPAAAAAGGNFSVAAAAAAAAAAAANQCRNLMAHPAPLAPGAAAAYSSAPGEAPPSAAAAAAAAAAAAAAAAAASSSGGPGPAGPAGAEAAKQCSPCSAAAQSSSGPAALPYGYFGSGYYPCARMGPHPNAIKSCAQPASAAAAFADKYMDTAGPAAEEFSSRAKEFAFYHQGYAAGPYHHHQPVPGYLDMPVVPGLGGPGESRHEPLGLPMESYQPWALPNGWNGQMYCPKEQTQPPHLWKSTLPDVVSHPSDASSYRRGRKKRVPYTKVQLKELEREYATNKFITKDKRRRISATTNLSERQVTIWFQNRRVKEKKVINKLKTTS
E3 ubiquitin-protein ligase XIAP (Homo sapiens), sequence (P98170 whole entry, looked up): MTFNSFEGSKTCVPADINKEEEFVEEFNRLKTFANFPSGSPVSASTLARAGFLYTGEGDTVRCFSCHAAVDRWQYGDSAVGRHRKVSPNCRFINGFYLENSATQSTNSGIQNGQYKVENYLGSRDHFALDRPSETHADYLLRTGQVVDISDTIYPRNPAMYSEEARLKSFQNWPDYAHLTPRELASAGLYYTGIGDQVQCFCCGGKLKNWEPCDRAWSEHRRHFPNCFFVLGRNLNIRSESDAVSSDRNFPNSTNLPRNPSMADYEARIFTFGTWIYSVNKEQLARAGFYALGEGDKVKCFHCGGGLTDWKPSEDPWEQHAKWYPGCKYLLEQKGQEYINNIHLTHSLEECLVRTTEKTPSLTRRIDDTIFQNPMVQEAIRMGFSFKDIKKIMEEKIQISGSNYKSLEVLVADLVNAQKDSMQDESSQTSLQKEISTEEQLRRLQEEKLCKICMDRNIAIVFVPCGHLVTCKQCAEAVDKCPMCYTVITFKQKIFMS

Row | Structure (SMILES) | z-score [1] | z-score [2] | z-score [3] | composite z-score [4] | z-score [5] | z-score [6] | z-score [7] | z-score [8] | z-score [9] | composite z-score [10] | composite z-score [11] | composite z-score (XIP peptide (Xip251-270)) | z-score [12] | z-score [13] | z-score [14] | z-score [15]
1 | NC(=O)NCC#Cc1ccc2c(c1)[C@]1(C(=O)N2)[C@H](C(=O)Nc2nc3ccccc3s2)[C@H]2C(=O)O[C@H](c3ccccc3)[C@H](c3ccccc3)N2[C@@H]1c1ccccc1OCCO | 0.446 | 0.32 (inactive) | -0.784 (inactive) | 2.26 (inactive) | 1.6 (inactive) | 1.8 (inactive) | -0.846 (inactive) | -0.728 (inactive) | -0.651 | 0.711 | 0.478 (inactive) | 0.606 | -1.74 | 2.54 (inactive) | 0.302 (inactive) | 0.603 (inactive)
2 | COC(=O)C(CC#Cc1ccc2c(c1)[C@]1(C(=O)N2)[C@H](c2ccc(OCCO)cc2)N2[C@H](c3ccccc3)[C@H](c3ccccc3)OC(=O)[C@H]2[C@@H]1C(=O)Nc1nc2ccccc2s1)C(=O)OC | 1.51 | 2.09 (inactive) | 0.932 (inactive) | -0.983 (inactive) | 2.98 (inactive) | 3.16 (inactive) | 1.01 (inactive) | 0.824 (inactive) | -0.257 | -0.138 | 0.081 (inactive) | 0.54 | -1.79 | 0.63 (inactive) | -0.378 (inactive) | -0.763 (inactive)
3 | C=CCC(OC(C)=O)[C@@H]1[C@@H](N(Cc2ccc(-c3cccc(C(F)(F)F)c3)o2)C(=O)c2ccc(C)cc2)c2cc(OCCCO)ccc2N1C(=O)Cc1ccc2ccccc2c1 (stereo not given in full) | 0.358 | -0.219 (inactive) | 0.837 (inactive) | -0.802 (inactive) | -0.312 (inactive) | 0.476 (inactive) | -0.333 (inactive) | 0.409 (inactive) | 1.22 | -0.0286 | 0.332 (inactive) | -0.0506 | 0.337 | -0.62 (inactive) | -0.385 (inactive) | -0.709 (inactive)
4 | C=CCC(OC(C)=O)[C@@H]1[C@@H](N(Cc2ccc(-c3ccccc3)cc2)C(=O)c2ccc(-c3ccccc3)cc2)c2cc(OCCCO)ccc2N1C(=O)Cc1ccc2ccccc2c1 (stereo not given in full) | 0.289 | 0.274 (inactive) | 0.7 (inactive) | -0.0366 (inactive) | 0.526 (inactive) | -0.357 (inactive) | -0.433 (inactive) | -0.5 (inactive) | 0.465 | 0.225 | -0.313 (inactive) | -0.241 | 0.799 | -1.05 (inactive) | 0.321 (inactive) | 0.392 (inactive)
5 | CCCCCCc1nc(-c2cc(C)c(OC)c(C)c2)cc2c1[Si](C(C)C)(C(C)C)OC2 | -0.206 | -1.09 (inactive) | 0.401 (inactive) | -3.17 (inactive) | -0.747 (inactive) | -0.493 (inactive) | 0.615 (inactive) | 0.641 (inactive) | -0.11 | 0.0537 | -0.267 (inactive) | -0.191 | -2.34 | -0.772 (inactive) | -0.157 (inactive) | -0.188 (inactive)
